Experimental data: the supplement of paper PMC11732987, “Enantioselective OTUD7B fragment discovery through chemoproteomics screening and high-throughput optimisation” (Communications Chemistry, 2025)

Experiments:
Test in all cases: log2 ratio of Biotin-Ahx-Ub-VS probe labelling (fragment/DMSO); higher = less target engagement (more negative = stronger competition), active = hit call of the paper (q ≤ 0.05, log2 ratio ≤ -1)
Conditions in all cases: compound concentration: 200 uM; treatment time: 3 h
[1] = target: T1, ALG13 (UniProt Q9NP73)
T1 sequence (whole entry): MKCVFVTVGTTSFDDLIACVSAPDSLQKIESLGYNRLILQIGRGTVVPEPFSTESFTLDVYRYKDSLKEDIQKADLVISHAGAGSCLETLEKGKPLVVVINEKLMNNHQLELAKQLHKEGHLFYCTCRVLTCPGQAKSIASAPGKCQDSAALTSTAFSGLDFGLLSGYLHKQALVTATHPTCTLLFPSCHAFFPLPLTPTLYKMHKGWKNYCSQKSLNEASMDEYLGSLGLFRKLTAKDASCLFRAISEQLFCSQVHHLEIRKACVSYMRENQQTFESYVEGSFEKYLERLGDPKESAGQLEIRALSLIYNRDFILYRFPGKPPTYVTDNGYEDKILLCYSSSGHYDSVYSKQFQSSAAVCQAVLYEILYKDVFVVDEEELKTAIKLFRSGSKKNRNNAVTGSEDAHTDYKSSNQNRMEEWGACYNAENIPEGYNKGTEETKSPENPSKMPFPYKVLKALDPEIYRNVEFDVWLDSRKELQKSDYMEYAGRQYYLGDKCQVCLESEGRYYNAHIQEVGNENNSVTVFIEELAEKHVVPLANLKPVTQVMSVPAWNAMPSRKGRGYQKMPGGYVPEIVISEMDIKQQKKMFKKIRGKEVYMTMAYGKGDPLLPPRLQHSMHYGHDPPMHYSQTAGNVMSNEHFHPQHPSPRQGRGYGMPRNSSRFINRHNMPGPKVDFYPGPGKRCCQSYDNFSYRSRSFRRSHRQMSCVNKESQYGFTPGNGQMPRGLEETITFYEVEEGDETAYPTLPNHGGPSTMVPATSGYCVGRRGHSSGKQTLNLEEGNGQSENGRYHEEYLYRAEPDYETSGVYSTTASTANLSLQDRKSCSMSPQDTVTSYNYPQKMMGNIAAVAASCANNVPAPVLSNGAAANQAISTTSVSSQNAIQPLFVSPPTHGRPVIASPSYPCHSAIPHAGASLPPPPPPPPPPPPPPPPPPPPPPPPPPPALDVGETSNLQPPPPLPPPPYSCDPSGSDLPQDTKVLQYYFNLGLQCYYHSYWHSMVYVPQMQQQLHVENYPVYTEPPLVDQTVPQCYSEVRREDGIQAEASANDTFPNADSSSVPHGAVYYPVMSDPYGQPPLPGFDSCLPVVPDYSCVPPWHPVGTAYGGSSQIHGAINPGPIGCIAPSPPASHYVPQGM
Procedure, shortened: (§1)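 Fragment (200 µM) or vehicle was incubated for 3 h with triplicate HEK293T lysate samples of 495 µg, which were then treated with Biotin-Ahx-Ub-VS at 0.5 µM final for 1 h. Labelled DUBs were enriched on NeutrAvidin, digested with LysC and trypsin, and analysed by diaPASEF LC-MS/MS. Values are average log2 fragment/vehicle ratios from an unpaired t-test on global-median-normalised Spectronaut label-free quantities, using proteins with ≥2 unique peptides.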

[2] = target: ATXN3 (UniProt P54252)
Sequence of ATXN3 (P54252 whole entry): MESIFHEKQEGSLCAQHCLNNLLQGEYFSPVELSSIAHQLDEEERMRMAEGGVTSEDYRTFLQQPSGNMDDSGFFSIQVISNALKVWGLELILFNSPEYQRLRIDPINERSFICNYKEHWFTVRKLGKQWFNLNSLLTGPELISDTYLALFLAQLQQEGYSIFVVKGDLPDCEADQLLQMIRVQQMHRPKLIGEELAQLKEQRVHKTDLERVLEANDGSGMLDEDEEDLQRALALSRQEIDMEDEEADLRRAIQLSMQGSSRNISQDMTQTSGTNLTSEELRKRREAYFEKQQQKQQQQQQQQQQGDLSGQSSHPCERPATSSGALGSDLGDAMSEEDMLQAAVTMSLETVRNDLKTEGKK
Procedure, shortened: as §1

[3] = target: T2, BAP1 (UniProt Q92560)
T2 sequence (whole entry): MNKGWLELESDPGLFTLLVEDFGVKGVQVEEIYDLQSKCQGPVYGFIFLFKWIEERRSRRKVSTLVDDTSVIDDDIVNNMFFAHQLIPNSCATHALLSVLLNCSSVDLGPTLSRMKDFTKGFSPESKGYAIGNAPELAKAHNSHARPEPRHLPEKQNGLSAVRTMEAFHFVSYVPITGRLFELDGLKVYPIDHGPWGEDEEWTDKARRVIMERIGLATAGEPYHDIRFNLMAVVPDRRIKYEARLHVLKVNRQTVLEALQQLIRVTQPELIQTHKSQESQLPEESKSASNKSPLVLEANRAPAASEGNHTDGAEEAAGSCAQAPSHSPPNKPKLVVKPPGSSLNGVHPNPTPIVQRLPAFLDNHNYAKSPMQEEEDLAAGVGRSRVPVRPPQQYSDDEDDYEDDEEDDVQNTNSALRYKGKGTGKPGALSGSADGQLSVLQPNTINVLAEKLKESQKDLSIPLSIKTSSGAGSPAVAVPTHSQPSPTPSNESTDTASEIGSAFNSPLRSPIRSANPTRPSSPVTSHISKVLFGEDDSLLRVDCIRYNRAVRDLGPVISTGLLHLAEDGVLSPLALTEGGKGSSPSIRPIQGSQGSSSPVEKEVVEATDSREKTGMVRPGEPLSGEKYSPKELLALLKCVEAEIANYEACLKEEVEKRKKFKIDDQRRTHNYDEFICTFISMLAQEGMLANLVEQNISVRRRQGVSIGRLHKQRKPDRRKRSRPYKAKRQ
Procedure, shortened: as §1

[4] = target: EIF3F (UniProt O00303)
Sequence of EIF3F (O00303 whole entry): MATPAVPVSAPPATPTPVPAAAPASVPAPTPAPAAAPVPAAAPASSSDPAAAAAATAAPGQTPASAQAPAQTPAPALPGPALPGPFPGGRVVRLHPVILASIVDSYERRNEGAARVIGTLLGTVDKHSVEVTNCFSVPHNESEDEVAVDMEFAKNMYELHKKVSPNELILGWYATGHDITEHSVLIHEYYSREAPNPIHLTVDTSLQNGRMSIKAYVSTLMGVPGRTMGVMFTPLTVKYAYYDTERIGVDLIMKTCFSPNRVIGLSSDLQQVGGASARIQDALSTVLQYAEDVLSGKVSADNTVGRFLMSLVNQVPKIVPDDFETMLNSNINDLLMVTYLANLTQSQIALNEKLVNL
Procedure, shortened: as §1

[5] = target: EIF3H (UniProt O15372)
Sequence of EIF3H (O15372 whole entry): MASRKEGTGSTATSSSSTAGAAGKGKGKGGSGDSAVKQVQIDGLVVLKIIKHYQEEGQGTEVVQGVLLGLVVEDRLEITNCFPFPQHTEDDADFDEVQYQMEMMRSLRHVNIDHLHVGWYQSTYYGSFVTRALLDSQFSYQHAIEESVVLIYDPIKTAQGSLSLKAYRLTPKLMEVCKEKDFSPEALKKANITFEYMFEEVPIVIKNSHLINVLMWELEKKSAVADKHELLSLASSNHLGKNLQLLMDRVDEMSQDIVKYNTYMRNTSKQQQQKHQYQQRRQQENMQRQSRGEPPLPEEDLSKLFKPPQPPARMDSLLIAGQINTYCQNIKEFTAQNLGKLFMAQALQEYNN
Procedure, shortened: as §1

[6] = target: T3, FAM105A (UniProt Q9NUU6)
T3 sequence (whole entry): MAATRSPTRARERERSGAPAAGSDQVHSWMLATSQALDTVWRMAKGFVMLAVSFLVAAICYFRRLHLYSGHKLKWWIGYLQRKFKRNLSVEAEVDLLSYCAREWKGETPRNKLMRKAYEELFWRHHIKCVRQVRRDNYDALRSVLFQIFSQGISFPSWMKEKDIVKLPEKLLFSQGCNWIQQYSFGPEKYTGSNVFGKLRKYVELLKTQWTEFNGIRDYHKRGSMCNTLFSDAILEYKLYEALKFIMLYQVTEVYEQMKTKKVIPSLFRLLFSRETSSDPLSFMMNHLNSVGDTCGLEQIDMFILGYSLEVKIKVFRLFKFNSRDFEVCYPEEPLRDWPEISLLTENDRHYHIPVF
Procedure, shortened: as §1

[7] = target: OTUB1 (UniProt Q96FW1)
Sequence of OTUB1 (Q96FW1 whole entry): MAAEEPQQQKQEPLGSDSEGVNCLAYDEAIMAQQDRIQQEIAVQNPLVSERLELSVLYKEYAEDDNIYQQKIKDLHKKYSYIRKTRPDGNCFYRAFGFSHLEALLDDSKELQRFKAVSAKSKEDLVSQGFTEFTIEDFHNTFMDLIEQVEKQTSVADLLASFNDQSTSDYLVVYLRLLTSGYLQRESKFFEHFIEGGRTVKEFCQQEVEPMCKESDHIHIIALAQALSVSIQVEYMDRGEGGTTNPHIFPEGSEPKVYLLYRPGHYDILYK
Procedure, shortened: as §1

[8] = target: T4, OTUD4 (UniProt Q01804)
T4 sequence (whole entry): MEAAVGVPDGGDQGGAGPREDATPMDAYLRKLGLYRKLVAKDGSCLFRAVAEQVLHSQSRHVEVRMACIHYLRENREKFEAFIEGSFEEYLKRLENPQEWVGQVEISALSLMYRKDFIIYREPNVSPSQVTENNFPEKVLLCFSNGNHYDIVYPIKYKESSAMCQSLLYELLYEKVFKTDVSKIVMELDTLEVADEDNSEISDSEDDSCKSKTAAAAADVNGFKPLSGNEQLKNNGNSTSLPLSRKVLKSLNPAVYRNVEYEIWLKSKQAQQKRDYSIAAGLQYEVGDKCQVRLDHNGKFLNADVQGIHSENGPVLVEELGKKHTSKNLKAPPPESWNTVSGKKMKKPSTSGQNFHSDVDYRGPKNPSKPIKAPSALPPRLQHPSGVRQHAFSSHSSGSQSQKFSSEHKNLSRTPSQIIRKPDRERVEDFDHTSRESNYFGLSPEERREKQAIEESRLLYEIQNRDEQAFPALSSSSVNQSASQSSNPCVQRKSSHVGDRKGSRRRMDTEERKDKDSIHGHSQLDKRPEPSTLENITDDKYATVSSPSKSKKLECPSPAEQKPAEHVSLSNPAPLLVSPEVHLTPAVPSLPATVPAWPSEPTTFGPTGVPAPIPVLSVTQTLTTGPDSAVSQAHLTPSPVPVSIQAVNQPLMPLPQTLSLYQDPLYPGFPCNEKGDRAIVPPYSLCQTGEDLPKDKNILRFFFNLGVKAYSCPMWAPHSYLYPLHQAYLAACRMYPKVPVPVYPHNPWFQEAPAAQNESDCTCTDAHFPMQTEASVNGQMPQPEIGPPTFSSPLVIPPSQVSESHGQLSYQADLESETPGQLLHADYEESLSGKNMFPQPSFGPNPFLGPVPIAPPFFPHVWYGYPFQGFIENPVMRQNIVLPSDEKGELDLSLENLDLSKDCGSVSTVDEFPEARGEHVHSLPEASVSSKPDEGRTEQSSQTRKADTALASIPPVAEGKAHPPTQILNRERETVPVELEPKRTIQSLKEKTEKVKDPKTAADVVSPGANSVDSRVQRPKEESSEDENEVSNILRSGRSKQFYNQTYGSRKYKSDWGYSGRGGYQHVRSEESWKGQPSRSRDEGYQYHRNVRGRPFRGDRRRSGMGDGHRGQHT
Procedure, shortened: as §1

[9] = target: T5, OTUD5 (UniProt Q96G74)
T5 sequence (whole entry): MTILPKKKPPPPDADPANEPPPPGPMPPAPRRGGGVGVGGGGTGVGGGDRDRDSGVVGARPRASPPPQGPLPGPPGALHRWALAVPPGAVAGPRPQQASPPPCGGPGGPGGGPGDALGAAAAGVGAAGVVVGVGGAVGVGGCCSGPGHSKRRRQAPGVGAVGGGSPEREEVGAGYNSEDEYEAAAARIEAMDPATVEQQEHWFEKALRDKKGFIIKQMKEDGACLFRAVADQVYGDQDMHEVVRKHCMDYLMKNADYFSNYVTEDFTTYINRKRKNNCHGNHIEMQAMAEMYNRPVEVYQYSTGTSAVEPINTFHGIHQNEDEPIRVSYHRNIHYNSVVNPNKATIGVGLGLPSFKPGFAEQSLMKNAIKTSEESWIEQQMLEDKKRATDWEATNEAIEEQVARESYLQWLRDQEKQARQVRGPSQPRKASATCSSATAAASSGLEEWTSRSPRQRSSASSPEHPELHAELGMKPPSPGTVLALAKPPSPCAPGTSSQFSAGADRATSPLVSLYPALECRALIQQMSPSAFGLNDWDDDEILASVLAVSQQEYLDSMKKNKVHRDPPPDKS
Procedure, shortened: as §1

Measured: log2 ratio of Biotin-Ahx-Ub-VS probe labelling

Cc1nc(CC2CCN(C(=O)CCl)CC2)no1
inactive: [1] -0.358 | [3] -1.08 | [4] -0.302 | [5] -0.111 | [6] -0.155 | [7] -0.686 | [8] -0.753 | [9] -0.888
active: [2] -1.02

O=C(CCl)NCc1ccc(Cl)cc1
active: [3] -2.74
inactive: [1] 0.0638 | [2] -0.168 | [4] 0.0714 | [5] -0.105 | [6] -0.347 | [7] 0.0283 | [8] 0.0745 | [9] -0.00631

Cc1ccc(C)c(NC(=O)CCl)c1
active: [3] -3.51
inactive: [1] 0.0947 | [2] -0.548 | [4] -0.246 | [5] 0.0185 | [6] -0.0979 | [7] -0.23 | [8] -0.598 | [9] -0.833

Cc1ccn2cc(CNC(=O)CCl)nc2c1.Cl
active: [3] -1.14
inactive: [1] 0.193 | [2] -0.103 | [4] -0.185 | [5] 0.253 | [6] 0.254 | [7] 0.0771 | [8] -0.505 | [9] -0.214

O=C(CCl)NCc1cccc(F)c1
inactive: [1] -0.54 | [2] -0.297 | [4] -0.186 | [5] 0.138 | [6] 0.303 | [7] -0.181 | [8] -0.316 | [9] -0.429
active: [3] -2.76

CS(=O)(=O)c1ccc(NC(=O)CCl)cc1
active: [3] -4.05
inactive: [1] -0.729 | [2] -0.511 | [4] -0.0107 | [5] 0.14 | [6] -0.0733 | [7] -0.133 | [8] -0.368 | [9] -0.613

O=C(CCl)N1CCOC(CCc2ccccc2)C1 (stereo not drawn)
inactive: [1] -0.284 | [2] -0.798 | [4] -0.348 | [5] 0.0677 | [6] -0.23 | [7] -0.408 | [8] -0.558 | [9] -0.502
active: [3] -1.1
